The supplement of paper PMC12645437, “Orthogonal IMiD-Degron Pairs Induce Selective Protein Degradation in Cells” (ACS Chemical Biology, 2025)
In all, about 8,300 sequences were measured (“log2 fold change of degron read counts, EGFP-low vs EGFP+ sorted cells (limma voom), compound-induced degradation”: median about -1.1, highest 2% from about 3.2 on). The entries come from a sample that favours the highest values as a whole.

T1: CRBN, Q96SW2
T1 chain: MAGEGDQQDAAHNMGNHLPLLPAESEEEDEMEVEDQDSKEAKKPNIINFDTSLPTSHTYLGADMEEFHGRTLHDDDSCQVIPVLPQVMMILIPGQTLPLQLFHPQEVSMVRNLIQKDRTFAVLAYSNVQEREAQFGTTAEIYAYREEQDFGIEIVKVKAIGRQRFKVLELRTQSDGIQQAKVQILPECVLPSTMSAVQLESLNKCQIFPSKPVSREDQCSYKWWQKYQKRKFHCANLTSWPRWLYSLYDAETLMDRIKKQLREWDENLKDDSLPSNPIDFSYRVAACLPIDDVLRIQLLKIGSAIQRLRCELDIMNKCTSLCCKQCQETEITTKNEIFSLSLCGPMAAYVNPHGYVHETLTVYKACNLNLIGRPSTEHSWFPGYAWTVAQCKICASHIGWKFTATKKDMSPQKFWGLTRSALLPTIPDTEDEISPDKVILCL

B1: 46L_47L_49E_50I_52G_53F_54N_55C_67L_, Q9UKT9 (peptide)
chain: LLCEICGFNCTQKGNLLRHIKL
B2: 46F_47Y_49E_50I_52G_53R_54P_55F_67L_, Q9UKT9 (peptide)
chain: FYCEICGRPFTQKGNLLRHIKL
B3: 46F_47A_49N_50Q_52G_53H_54H_55F_67L_, Q9UKT9 (peptide)
chain: FACNQCGHHFTQKGNLLRHIKL
B4: 46F_47D_49N_50Q_52G_53A_54S_55F_67L_, Q9UKT9 (peptide)
chain: FDCNQCGASFTQKGNLLRHIKL
B5: 46F_47Y_49P_50I_52G_53H_54Y_55F_67L_, Q9UKT9 (peptide)
chain: FYCPICGHYFTQKGNLLRHIKL
B6: 46F_47W_49P_50I_52G_53A_54F_55F_67L_, Q9UKT9 (peptide)
chain: FWCPICGAFFTQKGNLLRHIKL
B7: 46L_47K_49N_50Q_52G_53F_54Q_55C_67L_, Q9UKT9 (peptide)
chain: LKCNQCGFQCTQKGNLLRHIKL
B8: 46F_47K_49D_50Q_52G_53A_54E_55F_67L_, Q9UKT9 (peptide)
chain: FKCDQCGAEFTQKGNLLRHIKL
B9: 46F_47V_49E_50V_52G_53A_54T_55F_67L_, Q9UKT9 (peptide)
chain: FVCEVCGATFTQKGNLLRHIKL
B10: 46F_47F_49E_50V_52G_53A_54T_55F_67L_, Q9UKT9 (peptide)
chain: FFCEVCGATFTQKGNLLRHIKL
B11: 46F_47L_49E_50V_52G_53A_54T_55F_67L_, Q9UKT9 (peptide)
chain: FLCEVCGATFTQKGNLLRHIKL
B12: 46F_47L_49P_50I_52G_53R_54G_55F_67L_, Q9UKT9 (peptide)
chain: FLCPICGRGFTQKGNLLRHIKL
B13: 46F_47Y_49P_50I_52G_53A_54H_55F_67L_, Q9UKT9 (peptide)
chain: FYCPICGAHFTQKGNLLRHIKL
B14: 46F_47S_49P_50I_52G_53A_54H_55F_67L_, Q9UKT9 (peptide)
chain: FSCPICGAHFTQKGNLLRHIKL
B15: 46F_47A_49P_50I_52G_53A_54H_55F_67L_, Q9UKT9 (peptide)
chain: FACPICGAHFTQKGNLLRHIKL
B16: 46F_47Q_49P_50I_52G_53A_54H_55F_67L_, Q9UKT9 (peptide)
chain: FQCPICGAHFTQKGNLLRHIKL
B17: 46F_47V_49P_50I_52G_53A_54H_55F_67L_, Q9UKT9 (peptide)
chain: FVCPICGAHFTQKGNLLRHIKL
B18: 46F_47W_49P_50I_52G_53A_54H_55F_67L_, Q9UKT9 (peptide)
chain: FWCPICGAHFTQKGNLLRHIKL
B19: 46F_47G_49P_50I_52G_53A_54H_55F_67L_, Q9UKT9 (peptide)
chain: FGCPICGAHFTQKGNLLRHIKL
B20: 46F_47F_49P_50I_52G_53A_54H_55F_67L_, Q9UKT9 (peptide)
chain: FFCPICGAHFTQKGNLLRHIKL
B21: 46F_47C_49P_50I_52G_53A_54H_55F_67L_, Q9UKT9 (peptide)
chain: FCCPICGAHFTQKGNLLRHIKL
B22: 46F_47E_49E_50Q_52G_53A_54D_55F_67L_, Q9UKT9 (peptide)
chain: FECEQCGADFTQKGNLLRHIKL
B23: 46F_47W_49P_50V_52G_53A_54L_55F_67L_, Q9UKT9 (peptide)
chain: FWCPVCGALFTQKGNLLRHIKL
B24: 46F_47Y_49E_50I_52G_53R_54E_55F_67L_, Q9UKT9 (peptide)
chain: FYCEICGREFTQKGNLLRHIKL
B25: 46F_47G_49P_50I_52G_53H_54W_55F_67L_, Q9UKT9 (peptide)
chain: FGCPICGHWFTQKGNLLRHIKL
B26: 46F_47W_49E_50V_52G_53A_54N_55F_67L_, Q9UKT9 (peptide)
chain: FWCEVCGANFTQKGNLLRHIKL
B27: 46F_47V_49E_50V_52G_53A_54N_55F_67L_, Q9UKT9 (peptide)
chain: FVCEVCGANFTQKGNLLRHIKL
B28: 46F_47Q_49E_50V_52G_53A_54N_55F_67L_, Q9UKT9 (peptide)
chain: FQCEVCGANFTQKGNLLRHIKL
B29: 46F_47Y_49E_50V_52G_53A_54N_55F_67L_, Q9UKT9 (peptide)
chain: FYCEVCGANFTQKGNLLRHIKL
B30: 46F_47E_49E_50V_52G_53A_54N_55F_67L_, Q9UKT9 (peptide)
chain: FECEVCGANFTQKGNLLRHIKL
B31: 46F_47H_49E_50V_52G_53A_54N_55F_67L_, Q9UKT9 (peptide)
chain: FHCEVCGANFTQKGNLLRHIKL
B32: 46F_47I_49E_50V_52G_53A_54N_55F_67L_, Q9UKT9 (peptide)
chain: FICEVCGANFTQKGNLLRHIKL
B33: 46F_47L_49E_50V_52G_53A_54N_55F_67L_, Q9UKT9 (peptide)
chain: FLCEVCGANFTQKGNLLRHIKL
B34: 46F_47T_49E_50V_52G_53A_54N_55F_67L_, Q9UKT9 (peptide)
chain: FTCEVCGANFTQKGNLLRHIKL
B35: 46F_47F_49E_50V_52G_53A_54N_55F_67L_, Q9UKT9 (peptide)
chain: FFCEVCGANFTQKGNLLRHIKL
B36: 46F_47M_49E_50V_52G_53A_54N_55F_67L_, Q9UKT9 (peptide)
chain: FMCEVCGANFTQKGNLLRHIKL
B37: 46F_47N_49E_50V_52G_53A_54N_55F_67L_, Q9UKT9 (peptide)
chain: FNCEVCGANFTQKGNLLRHIKL

Molecular target: T1, CRBN, Q96SW2
Experiment: log2 fold change of degron read counts, EGFP-low vs EGFP+ sorted cells (limma voom), compound-induced degradation; higher = more compound-induced degradation of the degron-EGFP fusion; degrons are variants of IKZF1/3 zinc finger 2; compound dose not given here
Settings: Jurkat, 18 h
[1] = compound: compound 19 (5-tert-butyl-thalidomide)
[2] = compound: compound 22 (5-morpholino-thalidomide)
[3] = compound: compound 33 (diphenyl IMiD analogue)
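Note: pooled lentiviral library of zinc finger degron-EGFP fusions in mCherry-positive Jurkat cells, FACS-sorted after compound exposure, with degron abundance counted by next-generation sequencing.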

Sequence	log2 fold change of degron read counts [1]	log2 fold change of degron read counts [2]	log2 fold change of degron read counts [3]	log2 fold change of degron read counts (compound: thalidomide)
B1	-1.18	-1.96	-1.11	-0.267
B2	3.04	1.62	1.39	0.0233
B3	-2.3	-2.72	-2.62	-2.01
B4	-2.01	-2.73	-2.35	-2.1
B5	-0.992	-1.44	-0.727	-1.13
B6	2.39	3	1.83	0.77
B7	-2.34	-2.76	-2.86	-2.48
B8	-2.81	-1.6	-3.49	-3
B9	-0.246	1.36	1.98	2.24
B10	2.72	3.74	1.9	1.47
B11	-1.71	-1.32	0.752	1.34
B12	-1.58	-1.94	-0.785	-0.724
B13	3.12	3.56	2.1	0.702
B14	2.35	1.14	1.5	1.13
B15	3.08	1	0.948	0.563
B16	0.0422	1.5	1.32	3.32
B17	-0.217	2.12	1.37	2.41
B18	2.66	3.51	1.81	0.881
B19	2.89	1.31	1.51	0.333

Sequence	log2 fold change of degron read counts [1]	log2 fold change of degron read counts [2]	log2 fold change of degron read counts [3]	log2 fold change of degron read counts (compound: thalidomide)
B20	2.66	2.83	1.81	0.615
B21	1.94	0.949	1.85	1.24
B22	-3.85	-4.35	-2.06	-2.36
B23	1.3	2.3	1.77	0.113
B24	-0.515	-1.07	-0.325	-1.93
B25	-1.35	-2.19	-1.6	-1.77
B26	3.33	3.86	2.16	1.61
B27	-0.0108	2.6	2.09	2.74
B28	0.104	1.29	1.34	3.56
B29	3.26	3.88	2.56	1.5
B30	-0.492	-1.03	2.04	2.31
B31	0.846	0.806	-0.028	-0.545
B32	-0.804	2.54	2.03	2.44
B33	-0.0798	-0.418	0.939	1.25
B34	-0.297	1.72	1.21	2.03
B35	2.83	3.44	1.84	1.47
B36	-0.728	0.197	2.72	1.11
B37	2.09	0.096	-0.251	-0.321
